Results reported in PubChem BioAssay AID493162 (ICCB-Longwood Screening Facility, Harvard Medical School, 2011).
The whole screen tested about 46,000 compounds, of which about 430 (0.93%) were called active. Rule as the data show it: active = normalized absorbance mostly below about 85% (no sharp cut-off); inactive = mostly above about 86%. For the sample, actives were picked, then their nearest neighbours and some compounds at random.

tested on: Vaccinia virus DNA polymerase (E9) processive complex; experiment: vaccinia E9 polymerase processive synthesis inhibitors, primary screen, biochemical, absorbance (AID 493162); details: in vitro processive DNA synthesis, absorbance read-out; stronger effect = lower value; concentration not given here

SMILES	normalized absorbance
Cc1c(C(=O)NCCCN2CCCCCC2)oc2ccc3nc(N(C)C)sc3c12	64.3% (active)
O=C(N=C1SC2CS(=O)(=O)CC2N1c1ccccc1)c1ccccc1 (stereo unspecified)	112% (inactive)
O=c1c2ccccc2c(-c2ccccc2)nn1Cc1ccccc1	99.7% (inactive)
O=C(Nc1nccs1)c1cc(=O)c2ccccc2o1	101% (inactive)
Cc1ccc(NC(=O)/C=C/c2ccc(Br)o2)cc1	100% (inactive)
O=C(CCc1nc(-c2ccccc2)no1)N1CCCCC1	94.1% (inactive)
CCN(CC)c1ccc(C=Nc2cc(C)cc(C)c2)cc1	100% (inactive)
Cc1cc(C(=O)OCC(=O)N2C(C)CCCC2C)c2ccccc2n1 (stereo unspecified)	106% (inactive)
CNC(=O)CSc1nc2ccccc2[nH]1	99.5% (inactive)
Cc1cc(C)n(-c2nc(-c3cccnc3)nc3ccccc23)n1	85.7% (inactive)
O=C1CC(c2ccc(Cl)cc2)Sc2nc3ccccc3n21 (stereo unspecified)	100% (inactive)
CCOC(=O)CSc1nc2ccccc2n1C(=O)Oc1ccccc1	95.5% (inactive)
CC(C)Nc1nc(-c2ccccc2O)nc2ccccc12	102% (inactive)
O=C(NCc1ccccc1Cl)C1(c2ccccc2)CCCC1	97.8% (inactive)
Cc1nc2sc(C(c3ccc(F)cc3)N3CCC(O)CC3)c(O)n2n1 (stereo unspecified)	101% (inactive)
N#CCCn1c(=S)n(CCC#N)c2ccccc21	106% (inactive)
CNC(=O)Nc1ccc(C(=O)NC)cc1	101% (inactive)
Cc1ccc(/C=C/C(=O)NCC2CCCO2)o1 (stereo unspecified)	89.2% (inactive)
CCc1ccccc1Nc1cc(C(=O)NCC2COc3ccccc3O2)c2ccccc2n1 (stereo unspecified)	99.1% (inactive)
Cc1nc(SCC(=O)c2ccc(Cl)cc2)c(C#N)c(C)c1C	99.7% (inactive)
C=CCn1c(-c2ccccc2)csc1=Nc1ccc(O)cc1	100% (inactive)
